Laboratory results as given in publication PMC4336329 (PLoS ONE, 2015).
Out of some 310,000 compounds screened, about 14,000 (4.5%) showed an effect of 50% or more. The effect is printed as a negative number. For the sample, strong results were picked, then their nearest neighbours and some compounds at random.

biological target: human ether-à-go-go-related gene (hERG) potassium channel (human, UniProt Q12809); test: primary screen, population patch clamp on CHO cells stably expressing hERG; higher = less effect of the substance
Sequence (Q12809 whole entry, looked up): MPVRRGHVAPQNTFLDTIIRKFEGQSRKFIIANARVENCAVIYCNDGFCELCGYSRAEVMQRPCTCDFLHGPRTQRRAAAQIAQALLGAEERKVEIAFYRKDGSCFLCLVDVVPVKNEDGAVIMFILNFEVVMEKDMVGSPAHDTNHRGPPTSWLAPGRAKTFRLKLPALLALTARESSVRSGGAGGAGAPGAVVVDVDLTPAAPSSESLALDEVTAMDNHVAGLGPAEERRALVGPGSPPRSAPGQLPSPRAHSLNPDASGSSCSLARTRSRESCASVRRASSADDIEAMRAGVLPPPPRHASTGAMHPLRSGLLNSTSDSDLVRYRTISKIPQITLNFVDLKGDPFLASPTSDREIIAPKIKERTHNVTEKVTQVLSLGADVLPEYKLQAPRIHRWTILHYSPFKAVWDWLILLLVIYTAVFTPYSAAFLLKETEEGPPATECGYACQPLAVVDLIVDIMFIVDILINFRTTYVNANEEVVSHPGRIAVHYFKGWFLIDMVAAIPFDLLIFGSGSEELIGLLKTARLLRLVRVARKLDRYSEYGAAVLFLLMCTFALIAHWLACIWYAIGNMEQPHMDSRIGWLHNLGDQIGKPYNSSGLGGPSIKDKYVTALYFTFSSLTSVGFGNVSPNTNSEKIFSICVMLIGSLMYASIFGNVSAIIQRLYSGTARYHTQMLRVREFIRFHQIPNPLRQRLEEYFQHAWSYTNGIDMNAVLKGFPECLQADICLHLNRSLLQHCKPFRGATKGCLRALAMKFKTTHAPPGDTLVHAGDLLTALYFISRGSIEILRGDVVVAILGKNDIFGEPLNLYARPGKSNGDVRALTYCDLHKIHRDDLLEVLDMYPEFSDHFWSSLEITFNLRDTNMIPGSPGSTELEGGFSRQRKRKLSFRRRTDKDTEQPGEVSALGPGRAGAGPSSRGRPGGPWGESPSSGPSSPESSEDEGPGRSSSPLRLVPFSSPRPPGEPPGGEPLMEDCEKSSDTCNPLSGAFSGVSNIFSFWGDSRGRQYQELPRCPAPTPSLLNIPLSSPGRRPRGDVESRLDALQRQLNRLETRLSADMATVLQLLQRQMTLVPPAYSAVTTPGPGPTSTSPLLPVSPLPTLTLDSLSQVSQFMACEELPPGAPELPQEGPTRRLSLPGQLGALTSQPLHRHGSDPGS
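Further: peak tail current of the secondary pulse compared with the same well before compound.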

SMILES | hERG current change (%, negative = inhibition) at 10uM
CNC(=O)/C=C/c1cccc(C(F)(F)F)c1 | 4.99%
Cc1ccc(-c2nc(CS(=O)CC(=O)N3CCN(c4ccccc4)CC3)c(C)o2)cc1 (stereo not shown) | -31.3%
c1ccc([C@H]2CN3C(=N2)Sc2ccccc23)cc1 | -19.2%
CC(=O)/C=C(\C)Nc1ccc(-c2cnc(-c3ccccc3)o2)cc1 | -4.59%
c1coc(CNc2nc(-c3cccs3)cs2)c1 | -9.83%
COC(=O)c1ccc(CN2CCCC(C(=O)c3ccccc3OC)C2)cc1 (stereo not shown) | -43.1%
Cc1nc2ncccn2c1-c1csc(Nc2cccc(C(=O)O)c2)n1 | 5.55%
O=C(Nc1cccc2ccccc12)C12CC3CC(C1)CC(n1cnc([N+](=O)[O-])n1)(C3)C2 | -44.5%
COCCn1c(=N)c(S(=O)(=O)c2ccc(Br)cc2)cc2c(=O)n3ccccc3nc21 | -44.3%
CC1CCCCC1NC(=O)C1CCN(c2c3c(nc4ncnn24)CCC3)CC1 (stereo not shown) | 4.49%
O=S1(=O)CCS(=O)(=O)C1c1ccccc1 | -1.95%
NC(=S)N/N=C1\CC(n2nnn(-c3cccc(Cl)c3)c2=S)C2COC1O2 (stereo not shown) | -26.8%
O=C(NCCCN1CCCCC1)C1(S(=O)(=O)c2ccc(Cl)cc2)CC1 | -32.3%
CCN1CCN(S(=O)(=O)c2ccc(Oc3ccccc3OC)cc2)CC1 | -15%
CCOC(=O)N1CCN(c2nc3ccccc3nc2C(C#N)C(=O)NCCc2ccccc2)CC1 (stereo not shown) | 7.98%
O=C(c1ccoc1)N1CCCC(N2CCN(c3cccc(C(F)(F)F)c3)CC2)C1 (stereo not shown) | -55.5%
CCOC(=O)CCNC(=O)N1CCCC(CCC(=O)N(C)CCc2ccccn2)C1 (stereo not shown) | -52.3%
Oc1ccccc1-c1nc(N2CCN(Cc3ccccc3)CC2)c2ccccc2n1 | 10.5%
CCOC(=O)N1CCC(NC(=O)c2ccc(CS(=O)(=O)c3ccc(OC)cc3)o2)CC1 | -33.4%
O=C(CN1CCC(c2nc3ccccc3s2)CC1)NCc1ccccc1 | -67.5%
CCn1cc(C(=O)NCCCOC)c(=O)c2cc(S(=O)(=O)N(C)C3CCCCC3)ccc21 | -23%
COc1ccc(CCN(C)C/C=C/c2ccccc2[N+](=O)[O-])cc1OC | -70.8%
CN(C)CCN(Cc1ccco1)C(=O)c1cc2c(Cl)nc3ccccc3c2s1 | -70.1%
Cc1cc(Cl)ccc1NC(=S)NCCCN1CCCC1=O | 7.99%
Cc1ccccc1NC(=O)CCN1CCN(Cc2ccccc2)CC1 | -27.2%
CCCCn1c(O)c(C(CC)=NCCCn2ccnc2)c(=O)[nH]c1=O | -43.3%

SMILES | hERG current change (%, negative = inhibition) at 10uM
COCCN1CCN(C(=O)c2ccc3oc(CCc4ccccc4)nc3c2)CC1 | -30.1%
S=C(NCc1cccnc1)Nc1cccc(Cl)c1 | -9.78%
COc1ccc(NC(=O)NCCN2CCCCC2)cc1 | -10.1%
COc1ccc(S(=O)(=O)n2nc(-c3cc(OC)c(OC)c(OC)c3)cc2N)cc1OC | -2.63%
CC1CN(C(=O)/C=C/c2ccccc2[N+](=O)[O-])CC(C)O1 (stereo not shown) | -4.44%
Cc1ccc2[nH]c(=O)c(CN(CC3CCCO3)C(=S)NCc3ccco3)cc2c1 (stereo not shown) | -8.49%
COc1ccccc1CNn1c(-c2cccc(C)c2)nc2ccccc2c1=O | -11%
CC(C)N(C(=O)COC(=O)c1ccc(O)cc1)C(C)C | -1.54%
CN1CCN(c2ccc(S(=O)(=O)N3CCCCC3)cc2NC(=O)Cc2ccccc2F)CC1 | -31%
CCN(CC)S(=O)(=O)c1cccc(C(=O)OCC(=O)Nc2ccccc2OC(F)F)c1 | -7.37%
COc1ccc(NC(=O)CCCNS(=O)(=O)c2cccs2)cc1 | 2.91%
O=C(C[n+]1cc2ccccc2c2ccccc21)c1ccccc1.[Br-] | -73.8%
CC(=O)N1C2CCCCC2S[C@H]2CCCCC21 (stereo partly shown) | 18.9%
CCc1ccccc1NC(=O)CC(NCc1ccccc1)C(=O)O (stereo not shown) | 22.5%
CCC(Sc1ccc2nnc(CCNS(=O)(=O)c3ccc(OC)cc3)n2n1)C(=O)OC (stereo not shown) | -10.7%
O=C(/C=C/c1ccc([N+](=O)[O-])cc1)NCc1ccco1 | -24.1%
COc1ccc(NC(=O)C2CCN(C(=O)[C@@H]3Cc4ccccc4CN3)CC2)cc1 | -38.2%
CCN1C(=NCCc2ccccn2)N[C@@H](c2cccc(F)c2)C(C(=O)OC)=C1C | -56.7%
CCOC(=O)C1(CCOc2ccccc2)CCN(Cc2cccn2-c2cccnc2)CC1 | -51.8%
Fc1ccc(-c2cc(C(F)(F)F)nc(NCc3cccs3)n2)cc1 | 14.4%
Cc1ccc(NN2C(=O)C=CC2=O)cc1 | 0.632%
CN1CCN(C(=O)/C(=C\c2cccs2)NC(=O)c2ccccc2)CC1 | -75.3%
O=C(Nc1ccc(Cl)c(Cl)c1)N(CCCN1CCOCC1)Cc1cccnc1 | -55.5%
N#CCSc1nc(-c2ccccc2)nc2ccccc12 | 7.83%
O=C(Nc1cccc(N=Cc2cc(Br)cc(Br)c2O)c1)c1ccco1 | 3.77%
Cc1ccc(S(=O)(=O)Nc2cc(C(=O)Nc3cc(C)cc(C)c3)ccc2Cl)cc1 | -5.44%
